# Source: PubChem BioAssay
# Active and inactive are the calls of the source.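 How the source made its calls: active means calcium signal rise more than 3 SD above the low-dose agonist control mean, in both duplicate plates and the primary screen; inactive means the rest.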
# Test: nonspecific potentiation of DAMGO calcium response – cell-based, HEK293 mu-opioid receptor line, counter-screen for TRPC4 allosteric potentiator project, confirmation (AID 449724);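 further: HEK293 cells carrying mu-opioid receptor only with no TRPC4 channel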
# Settings: HEK293 mu-opioid receptor cells, Fluo-4 calcium flux, at 10 µM, compound added before EC20 DAMGO stimulus
row,SMILES,outcome
1,COc1ccc(NS(=O)(=O)c2cccc(C(=O)N3CCN(Cc4cc(OC)ccc4OC)CC3)c2)cc1,inactive
2,Cc1ccc(C(=O)c2no[n+]([O-])c2C(=O)c2ccc(C)cc2)cc1,inactive
3,O=C(NC1CCCC1)c1cc2ccccc2o1,inactive
4,COc1ccc(-n2cc(CNCc3cccnc3)c(-c3cccc(F)c3)n2)cc1,inactive
5,CN1CCCN(Cc2cccc3ccccc23)CC1,inactive
